# Only some compounds are listed: those with a hit (about 7.5% of all), similar ones and a draw of the others.
# Rab9 prom act = qHTS Assay for Rab9 Promoter Activators; 2.8% of 320,000 active; Potency, µM (doses to about 9.22 µM), inactives show top-dose activation, negative = inhibition, actives largely listed as activators; AID 485297, 2010; Huh7 Rab9 promoter-luciferase reporter, luminescence, 24 h; further: % of control where 0% means no effect; nearly all actives have a fitted effect of over 60% in size
#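 Using Huh7 cells stably transfected with Rab9 promoter–luciferase, compounds were incubated 24 h at 37 °C, 5% CO2; luciferase luminescence was read 10 min after reagent addition.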
# ELG1 genotox = qHTS screen for small molecules that induce genotoxicity in human embryonic kidney (HEK293T) cells expressing luciferase-tagged ELG1; HEK293T ELG1-luciferase reporter, luminescence, 16 h; 1.3% of 330,000 active; Potency, µM (titrated, usually from 46 µM), inactives show at the highest dose activity change, positive = activation, most hits filed as activators; further: % of control where 0% means no effect; nearly all actives have a fitted effect of over 60% in size
#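 DMSO vehicle served as control against compound-treated ELG1-luciferase HEK293T cells; exposure lasted 16 hr at 37 °C and 5% CO2, followed by ONE-Glo luminescence detection after 30 min.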
# NPC1 promoter act = qHTS Assay for NPC1 Promoter Activators; Huh7 NPC1 promoter luciferase reporter, 24 h; Potency, µM (top dose mostly 9.22 µM), for inactives: at the top dose activation, most hits filed as activators; 2.4% of 320,000 active; further: % of control where 0% means no effect; nearly all actives have a fitted effect of over 60% in size
#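 Stable NPC1-promoter luciferase Huh7 line; cpd (DMSO) 24 h, 37 °C, 5% CO2; Amplite luciferase reagent 10 min RT; luminescence readout. qHTS format.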
# FLuc counter = qHTS profiling assay for firefly luciferase inhibitor/activator using purifed enzyme and Km concentrations of substrates (counterscreen for miR-21 project); Luciferin 4-monooxygenase (Photinus pyralis), P08659; purified FLuc, Km substrates, luminescence inhibition; Potency, µM (top dose mostly 57.5 µM), for inactives: at the top dose activity change, negative = inhibition, hits mostly inhibitors; 6.9% of 360,000 active; AID 588342, 2011;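 further: plate controls were vehicle for no effect and reference inhibitor for full effect; nearly all actives have a fitted effect of over 55% in size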
# Target sequence (P08659 whole entry, looked up): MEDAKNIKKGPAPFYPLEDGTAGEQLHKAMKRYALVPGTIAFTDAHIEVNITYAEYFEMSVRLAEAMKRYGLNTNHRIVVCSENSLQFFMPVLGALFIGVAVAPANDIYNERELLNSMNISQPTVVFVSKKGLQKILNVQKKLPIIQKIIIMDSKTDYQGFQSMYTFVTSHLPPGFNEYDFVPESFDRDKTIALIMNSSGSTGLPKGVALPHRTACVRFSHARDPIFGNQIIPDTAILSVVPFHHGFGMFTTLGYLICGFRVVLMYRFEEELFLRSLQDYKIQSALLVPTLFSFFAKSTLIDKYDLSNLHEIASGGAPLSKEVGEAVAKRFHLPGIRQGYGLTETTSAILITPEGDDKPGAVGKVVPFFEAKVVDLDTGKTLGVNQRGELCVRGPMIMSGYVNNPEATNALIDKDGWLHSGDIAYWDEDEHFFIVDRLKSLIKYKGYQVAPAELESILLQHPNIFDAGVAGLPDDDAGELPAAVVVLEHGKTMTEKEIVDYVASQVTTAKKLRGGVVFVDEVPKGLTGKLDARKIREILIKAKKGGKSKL
#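 Purified P. pyralis luciferase (10nM final) with 10uM D-luciferin and 10uM ATP (Km levels) in 50mM Tris acetate pH 7.5, 10mM Mg acetate, 0.01% Tween-20, 0.05% BSA; qHTS 6-point titration, ~60 µM downward; luminescence read.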
# SMN2 splice up = qHTS Assay for Enhancers of SMN2 Splice Variant Expression | 2.8% of 210,000 active | HEK293 SMN2-luciferase splicing reporter, luminescence, 30-36 h | Potency, µM (highest dose often 46.1 µM), inactives show at the highest dose activity change, positive = activation, most hits filed as activators | AID 1458, 2008; further: % of control where 0% means no effect; nearly all actives have a fitted effect of over 55% in size
#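 HEK293 cells carry an SMN2 […]–luciferase reporter in which exon 7 inclusion puts luciferase in frame. Cells were plated 10-12 h before compound addition, then incubated 30-36 h at 37C. ONE-Glo luminescence was read; sodium butyrate at 4.5 mM final served as control.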
# Numbers without * were called inactive; ? = inconclusive; . = not tested or not shown; [ ] = another dose, or the depositor's remark. The call rests on the fitted dose curve; in most records, active means well fitted curve in the direction sought with a large enough effect; inconclusive means small, poorly fitted or top-dose-only effect, or another doubt; inactive means no such curve, though single readings can be large; an effect the other way counts as inactive or inconclusive. Potency means the concentration at half of the fitted maximal effect.
SMILES,Rab9 prom act,ELG1 genotox,NPC1 promoter act,FLuc counter,SMN2 splice up
CCCCCCCCNC(=S)NCCN1CCCCC1,-3.1%,-3.1%,-2.5%,1.8%,-12.0%
C=CCn1c(SCc2ccccc2)nc2scc(-c3ccc(C)o3)c2c1=O,-6.9%,-1.9%,0.2%,0.8%,-8.3%
Cc1cc(C2=NNC(=NC3CCCCC3)SC2)c(C)n1-c1c(C)n(C)n(-c2ccccc2)c1=O,-0.8%,0.0%,-1.5%,-3.5%,?
CC1(C)CC(=O)C=C(NCC(O)c2ccccc2)C1 (centres undefined),-4.5%,0.4%,-2.2%,-0.1%,.
CCc1nc2ccccc2n1CCc1ccccc1,-0.6%,-0.5%,-4.1%,-6.9%,-26.2%
O=C(NC(Cc1c[nH]c2ccccc12)C(=O)N/N=C/c1cccnc1)c1cccs1 (centres undefined),9.1%,-7.5%,2.2%,-0.5%,25.1µM*
CCc1nnc(SC(CC)C(=O)Nc2cccc(OC)c2)c2cc3oc(C)cc3n12 (centres undefined),.,.,.,3.7%,.
Nc1ccc(-c2nc3ccccc3[nH]2)cc1,0.447µM*,2.91µM*,1.58µM*,9.53µM*,4.47µM*
CCOc1ccc(CCNC(=O)c2cc(=O)[nH]c3ccc(S(=O)(=O)N4CCCCC4)cc23)cc1OCC,.,.,.,-0.3%,.
O=C(O)c1cccc(NC(=S)NC(=O)c2cccc(OCc3ccccc3)c2)c1,?,8.6%,25.0%,19µM*,.
COc1cc(CCC(C)=O)ccc1OC(=O)c1c(F)cccc1Cl,2.51µM*,?,?,12µM*,.
CN(C)c1ccc(CNc2ccc3c(c2)ncn3C(C)(C)C)cc1,-1.1%,13.3%,-0.9%,8.49µM*,.
CCCC1=NN(c2ccc([N+](=O)[O-])cc2)C(=O)/C1=C/N(C)C,1.1%,12.7%,18.3%,10.7µM*,28.5%
O=[N+]([O-])c1cc(C(F)(F)F)ccc1NCCOc1ccccc1,?,?,?,13.5µM*,?
CC(C)CNC(=O)c1noc2c1CCCC2,-1.5%,11.1%,-0.6%,-4.5%,17.8%
CSc1ccccc1C(=O)Nc1c(C)cccc1C,-2.4%,0.0%,-4.3%,3.2%,.
CCOc1ccc(/C=C/C(=O)c2ccccc2)cc1,0.794µM*,?,1.12µM*,0.151µM*,.
Nc1c(Cl)ncnc1N/N=C/c1ccc2ccccc2n1,?,?,?,4.78µM*,-40.6%
CC(C)NC(=O)CSc1nc(-c2ccccc2)cs1,2.51µM*,17.3%,?,19µM*,?
O=C(CSc1nc2c([nH]c3ccccc32)c(=O)n1-c1ccc(F)cc1)NCC1CCCO1 (centres undefined),.,.,.,1.3%,.
O=C(NC1CCS(=O)(=O)C1)c1cn(-c2ccccc2)nc1-c1ccccc1 (centres undefined),-2.8%,3.9%,-4.9%,15.1µM*,-11.0%
CCN(C(=O)C(C)OC(=O)C1C(C(=O)OC)=C(C)NC(C)=C1C(=O)OC)c1ccccc1 (centres undefined),-1.3%,0.0%,-1.6%,12.9%,-2.5%
CCN(CC(=O)Nc1cccc(S(=O)(=O)N(C)c2ccccc2)c1)Cc1cccs1,2.1%,-11.9%,-3.2%,5.4%,.
COc1ccccc1C(=O)N(c1ccc(C)cc1)S(=O)(=O)c1ccc(Cl)cc1,.,.,.,5.3%,-22.6%
O=C(CSc1nccn1Cc1ccccc1)NCc1ccccc1,-0.3%,14.1%,-1.4%,-0.4%,-16.4%
SMILES,Rab9 prom act,ELG1 genotox,NPC1 promoter act,FLuc counter,SMN2 splice up
O=C(Cn1ccc(NC(=O)OCc2ccccc2)nc1=O)NCCCn1ccnc1,1.0%,3.4%,-1.7%,-9.9%,.
O=C1N/C(=N\N=C\c2ccc3ncccc3c2)SC1Cc1ccc(SC(F)F)cc1 (centres undefined),?,?,?,0.536µM*,12.6µM*
N#Cc1ccccc1OCC(=O)N1CCN(S(=O)(=O)c2ccc(Cl)cc2)CC1,1.5%,-0.2%,-6.0%,.,.
O=C(COC(=O)c1ccc[nH]c1=O)NCCc1ccc(Cl)cc1Cl,0.501µM*,?,0.398µM*,10.7µM*,.
COc1ccc(NC(=O)Nc2ccccc2OC)cc1,?,9.2µM*,?,8.49µM*,?
CC(=O)c1cc2c(cc1NS(=O)(=O)c1cccc(C(=O)O)c1)OCO2,-1.7%,2.5%,1.2%,1.7%,.
CNC(=O)C1CC(=O)N(CCc2ccc(C)cc2)C1 (centres undefined),3.3%,1.2%,-1.8%,0.9%,.
COc1cc(OC)c(NC(=O)c2ccc3nc(C(C)C)oc3c2)cc1Cl,.,.,.,3.5%,.
O=C(Nc1ccccc1F)NC1CC1,23.2%,7.1%,-3.3%,-1.6%,2.0%
CCOC(=O)c1sc2nc(CC(=O)OC)nc(NCc3ccco3)c2c1C,-2.7%,-7.0%,0.0%,-13.7%,8.0%
Clc1ccc(-c2cn3cc(Br)ccc3n2)cc1Cl,2.24µM*,0.82µM*,3.98µM*,0.213µM*,2.24µM*
CN(C)Cc1c(-c2ccc(Cl)cc2)nc2ccccn12,?,?,?,12µM*,12.6µM*
